From PubChem BioAssay
In the library only some 2.2% were active in any assay of this set; here they are far more common.
M4 antag: human M4 muscarinic receptor antagonists, primary screen, CHO cells, Fluo-8 calcium fluorescence | Muscarinic acetylcholine receptor M4 (Homo sapiens), P08173 | CHO-hM4 cells, ACh EC80 | inhibition, % at 3 µM | 360,000 tested, 0.73% active | AID 624125, 2012;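 active means inhibition above its plate's cutoff, the mean inhibition of sample wells plus 3 SD, cut at about 27% in these data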;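 further: 0% = acetylcholine EC80 with DMSO and 100% = DMSO without agonist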
M4 PAM: human M4 muscarinic receptor positive allosteric modulators, primary screen, CHO-K1 cells, Fluo-8 calcium fluorescence; Muscarinic acetylcholine receptor M4 (Homo sapiens), P08173; CHO-K1 hM4/Gqi5, ACh EC20; 0% = ACh EC20, 100% = maximal ACh; activation, % at 3 µM; 360,000 tested, 0.4% active; AID 624126, 2012;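 active means activation above its plate's cutoff, the mean activation of sample wells plus 3 SD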
CHRM1 agonist: human M1 muscarinic receptor agonists, primary screen, Fluo-8 calcium fluorescence, CHO-K1 cells, HTS. Muscarinic acetylcholine receptor M1 (Homo sapiens), P11229. CHO-K1 hM1, agonist mode; 0% DMSO, 100% acetylcholine EC100. activation, % at 3 µM. 360,000 tested, 0.33% active. AID 588814, 2011;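 active means activation above the run's mean compound activation plus 3 SD, cut at about 16% in these data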;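 further: peak over basal fluorescence ratio within a 140 s kinetic read after compound addition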
Target sequence (P11229 whole entry, looked up): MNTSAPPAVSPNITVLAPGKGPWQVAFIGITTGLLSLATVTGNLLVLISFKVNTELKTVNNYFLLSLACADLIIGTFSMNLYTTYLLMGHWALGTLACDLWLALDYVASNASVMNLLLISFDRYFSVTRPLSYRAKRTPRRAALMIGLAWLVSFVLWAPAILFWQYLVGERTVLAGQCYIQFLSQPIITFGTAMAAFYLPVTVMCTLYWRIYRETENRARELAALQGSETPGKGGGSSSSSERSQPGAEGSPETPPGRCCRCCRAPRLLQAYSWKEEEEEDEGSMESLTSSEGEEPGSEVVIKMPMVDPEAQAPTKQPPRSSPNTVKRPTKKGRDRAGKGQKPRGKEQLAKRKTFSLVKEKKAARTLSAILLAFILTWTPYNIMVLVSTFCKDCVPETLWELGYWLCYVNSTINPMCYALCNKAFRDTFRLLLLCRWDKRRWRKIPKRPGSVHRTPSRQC
M1 antag: human M1 muscarinic receptor antagonists, primary screen, CHO-K1 cells, Fluo-8 calcium fluorescence, 1536-well; CHO-K1 hM1, ACh EC80 antagonist; 360,000 tested, 1.3% active; inhibition, % at 3 µM;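 active means percent inhibition above its own plate's cutoff, namely the mean of that plate's compound wells plus 3 SD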;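 further: peak over basal fluorescence ratio during 140 s after agonist addition; 0% = ACh EC80 plus DMSO and 100% = DMSO alone without agonist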
M4 ag: human M4 muscarinic receptor agonists, primary screen, CHO-K1 cells, Fluo-8 calcium fluorescence. activation, % at 3 µM. AID 624127, 2012. Muscarinic acetylcholine receptor M4 (Homo sapiens), P08173. CHO-K1 hM4/Gqi5; vehicle 0%, full acetylcholine response 100%. 360,000 tested, 0.14% active;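 active means activation above the run mean over all test wells plus 3 SD, cut at about 32% in these data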;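 further: peak over basal fluorescence ratio per well then scaled between controls; 0% = DMSO wells and 100% = acetylcholine at EC100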
CHRM1 PAM: human M1 muscarinic receptor positive allosteric modulators, primary screen, CHO-K1 cells, Fluo-8 calcium fluorescence, 1536-well; Muscarinic acetylcholine receptor M1 (Homo sapiens), P11229; CHO-K1 hM1, ACh EC20; 0% = ACh EC20, 100% = maximal ACh; activation, % at 3 µM; 360,000 tested, 0.088% active; in the data active means activation above about 19%, passing the limit was not always enough
* marks the source's active call; other numbers are inactive results.

`COc1cccc(CC2(CO)CCCN(C(=O)c3cc[n+]([O-])cc3)C2)c1` (configuration not stated) gave M4 antag -4, M4 PAM 3, CHRM1 agonist -7, M1 antag -9, M4 ag 0 and CHRM1 PAM 9.
Cc1ccc(C2C(C#N)=C(N)Oc3cc(N)ccc32)cc1 (configuration not stated) was read as M4 antag 15, M4 PAM -6, CHRM1 agonist 0, M1 antag -15, M4 ag 1 and CHRM1 PAM 8.
For Cc1ccc2c(C)c(C(=O)N(Cc3cccs3)C3CCS(=O)(=O)C3)oc2c1 (configuration not stated) the results were M4 antag -5, M4 PAM 10, CHRM1 agonist 16, M1 antag 2, M4 ag 1 and CHRM1 PAM 24*.
For COC(=O)c1cc(CNC(=O)c2ccccc2OCc2c(C)noc2C)ccc1OC the results were M4 antag 1, M4 PAM 18*, CHRM1 agonist -1, M1 antag -11, M4 ag 5 and CHRM1 PAM 3.
Screening O=C(NCCc1ccc(F)cc1)C(=O)NCC1CCCN1S(=O)(=O)c1ccccc1 (configuration not stated) returned M4 antag 10, M4 PAM -9, CHRM1 agonist 2, M1 antag 27*, M4 ag 21 and CHRM1 PAM -7.
Screening Nc1ccc(-c2c3ccc(=O)cc-3oc3cc(O)ccc23)c(C(=O)O)c1 returned M4 antag 26, M4 PAM -20, CHRM1 agonist 117*, M1 antag 29, M4 ag 426* and CHRM1 PAM -15.
Screening CCOC(=O)N1CCC(NCCNC(=O)c2cccc(F)c2)CC1 returned M4 antag -1, M4 PAM 0, CHRM1 agonist 66*, M1 antag 64*, M4 ag 2 and CHRM1 PAM -33.
For Cc1ccc(S(=O)(=O)N2C=CC(C(F)(F)F)=NCC2)cc1 the results were M4 antag -14, M4 PAM 18*, CHRM1 agonist 2, M1 antag -16, M4 ag 2 and CHRM1 PAM 3.
`COc1cc(/C=N/NC(=S)NC(C)C)ccc1OCC(=O)Nc1c(C)cc(C)cc1C` gave M4 antag -7, M4 PAM -4, CHRM1 agonist -4, M1 antag 6, M4 ag 4 and CHRM1 PAM -5.
`CC(C)C[C@H]1CN=C(N(C)C)N1CCc1cccc(F)c1` gave M4 antag 10, M4 PAM -4, CHRM1 agonist -13, M1 antag 6, M4 ag 2 and CHRM1 PAM -4.
For O=C1CCC(C(=O)OCc2cc(Cl)ccc2OC(F)F)N1 (configuration not stated) the results were M4 antag -2, M4 PAM 6, CHRM1 agonist -2, M1 antag -24, M4 ag 1 and CHRM1 PAM -1.
For CCOC(=O)Cc1csc(NC(=O)Nc2ccc(OC(F)(F)F)cc2)n1 the results were M4 antag 8, M4 PAM -34, CHRM1 agonist 5, M1 antag 41*, M4 ag 14 and CHRM1 PAM -17.
COc1cccc(CNCCc2c[nH]c3ccccc23)c1OCc1ccccc1 was read as M4 antag 21, M4 PAM -20, CHRM1 agonist 6, M1 antag 19, M4 ag 38* and CHRM1 PAM -6.
For CCN(CC)CP(=O)(c1ccccc1)c1ccccc1 the results were M4 antag -2, M4 PAM 4, CHRM1 agonist -5, M1 antag -11, M4 ag 1 and CHRM1 PAM 1.
For O=C(O)C1CCCCC1C(=O)Nc1cccc(Br)c1 (configuration not stated) the results were M4 antag -1, M4 PAM 11, CHRM1 agonist 1, M1 antag 2, M4 ag -1 and CHRM1 PAM 13.
`COCCn1c(C)cc(C(=O)COC(=O)c2cncc(Br)c2)c1C` gave M4 antag 8, M4 PAM -7, CHRM1 agonist -3, M1 antag -6, M4 ag 1 and CHRM1 PAM 8.
O=C(O)c1cccc(CN2C(=O)c3ccccc3C2=O)c1 was read as M4 antag 6, M4 PAM -3, CHRM1 agonist 1, M1 antag -1, M4 ag 1 and CHRM1 PAM 11.
Screening CC(C)(C)OC(=O)N1CCN(C(=O)c2[nH]cnc2C(=O)NCc2ccccc2)CC1 returned M4 antag 4, M4 PAM 18, CHRM1 agonist -1, M1 antag 1, M4 ag 1 and CHRM1 PAM 1.
CC(C)C[C@H](NC(=O)/C=C/[C@H]1O[C@@H](n2ccc(=O)[nH]c2=O)[C@H](O)[C@@H]1O)C(=O)O was read as M4 antag -1, M4 PAM 2, CHRM1 agonist 17*, M1 antag -14, M4 ag 0 and CHRM1 PAM 7.
`CC(C)(C)C1(C)OC(=O)C(=Cc2ccc(OCC(=O)Nc3ccccc3)cc2)C(=O)O1` (configuration not stated) gave M4 antag -17, M4 PAM 30*, CHRM1 agonist -3, M1 antag -21, M4 ag 3 and CHRM1 PAM 10.
`CCOC(=O)Cn1c(=O)oc2cc(S(=O)(=O)NC3CCCCC3)ccc21` gave M4 antag 1, M4 PAM -9, CHRM1 agonist -1, M1 antag 32*, M4 ag 3 and CHRM1 PAM -20.
`Cc1cc(C)n(-c2nnc(C)n2/N=C/c2cc(Br)ccc2OCc2ccccc2)n1` gave M4 antag 26*, M4 PAM -11, CHRM1 agonist -5, M1 antag 25, M4 ag 1 and CHRM1 PAM -9.
`NCCCCCc1cn(CC(=O)NCCCCCCCCCCC(=O)N2CCNCC2)nn1` gave M4 antag -12, M4 PAM 23*, CHRM1 agonist -10, M1 antag -22, M4 ag 1 and CHRM1 PAM 25.
`N#Cc1ccc(C23CC4(C2)[C@H](CN(P(=O)(c2ccccc2)c2ccccc2)[C@@H]4c2ccccc2)C3c2ccc(Cl)nc2)cc1` (some centres not stated) gave M4 antag -1, M4 PAM 1, CHRM1 agonist -4, M1 antag 15, M4 ag 1 and CHRM1 PAM -8.
`C#CCOCCOCCOCCNc1nc(N2CCN(C(=O)Cn3cc(CCCN=C(N)N)nn3)CC2)nc(N2CCN(C(=O)[C@H]([C@@H](C)CC)n3cc(CCCCN)nn3)CC2)n1` gave M4 antag -8, M4 PAM -4, CHRM1 agonist -8, M1 antag -2, M4 ag 0 and CHRM1 PAM -4.
